The full list was thinned out, with hits kept by preference.
CHX counter – affects cycloheximide protein synthesis inhibition readout, counter-screen. cell reporter, cycloheximide protein synthesis inhibition counterscreen. max response, %. actives 12% (n = 300,000); in the data active means max response mostly above about 13%, no sharp cut-off; inactive means mostly below about 14%; further: read at 38.3 µM for the half of the compounds with a filed dose
Shiga toxin inh – Shiga toxin inhibition; Vero cells, Shiga toxin protein synthesis inhibition reporter; inhibition, % at 38.7 µM; actives 9.2% (n = 290,000); AID 2315; in the data active means inhibition mostly above about 28%, no sharp cut-off; inactive means mostly below about 43%
RE007 growth inh – less growth of the S. pombe RE007 Vpr strain; actives 0.21% (n = 360,000); Potency, µM (highest dose often 92.2 µM), usual class: inhibitors; S. pombe RE007 Vpr strain, BacTiter-Glo ATP luminescence, 24 h; active means well fitted falling curve with a large enough effect; further: nearly all actives have a fitted effect of over 50% in size
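Fission yeast RE007 carrying one integrated HIV-1 vpr copy, seeded at OD 0.01 in PMG+AL medium with 23 nL pinned compound. Grown 24 h at 30 degrees; viability read by BacTiter-Glo luminescence after 5 min.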
TbPYK inhibitor – inhibitors of Trypanosoma brucei pyruvate kinase; Q57TT1; TbPYK enzyme, Kinase-Glo Plus ATP luminescence, 45 min; Potency, µM (titrated, usually from 76.8 µM), most hits filed as inhibitors; actives 0.12% (n = 410,000); further: nearly all actives have a fitted effect of over 50% in size
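Quantitative HTS: titrated library compounds versus trypanosomal pyruvate kinase in TEA buffer (pH 7.2) containing KCl, MgCl2, BSA and Tween-20. Reactions were initiated with ADP, 130 uM final. Kinase-Glo Plus luminescence was read after 45 min at RT.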
FBPA Giardia inh – blocks Giardia fructose-bisphosphate aldolase activity | actives 0.71% (n = 290,000) | AID 2451 | purified Giardia FBPA | Potency, µM (titrated, usually from 59.6 µM), actives largely listed as inhibitors; further: nearly all actives have a fitted effect of over 55% in size
Target sequence (A8B2U2 whole entry, looked up): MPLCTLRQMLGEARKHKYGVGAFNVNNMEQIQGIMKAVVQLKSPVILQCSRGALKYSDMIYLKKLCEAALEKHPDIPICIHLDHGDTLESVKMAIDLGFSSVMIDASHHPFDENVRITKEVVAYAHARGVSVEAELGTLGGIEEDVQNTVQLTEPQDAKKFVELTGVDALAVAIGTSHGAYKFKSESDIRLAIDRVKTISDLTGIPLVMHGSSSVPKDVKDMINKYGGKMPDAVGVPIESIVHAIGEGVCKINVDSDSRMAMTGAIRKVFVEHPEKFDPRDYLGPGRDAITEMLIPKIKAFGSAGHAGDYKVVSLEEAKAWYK
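Giardia FBPA (40 nM reagent) was preincubated 10 min at RT with compound (up to 57.5 uM final), then substrate plus GAPDH/TPI/NAD/arsenate coupling system with diaphorase/resazurin was added; resorufin fluorescence (525/598 nm) was read after 20 min.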
LmPK inh – blocks Leishmania mexicana pyruvate kinase activity | actives 0.37% (n = 290,000) | Potency, µM (titrated, usually from 57.5 µM), most hits filed as inhibitors | Q27686 | AID 1721 | purified LmPK, Kinase-Glo ATP luminescence, 1 h
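0.1 nM LmPK, 0.5 mM PEP, 0.1 mM ADP; 50 mM imidazole pH 7.2, 7 mM MgCl2, 50 mM KCl; 1 h RT. Kinase-Glo luminescence readout, normalized to no-enzyme (full inhibition) and uninhibited wells.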
Large screens that a line does not name were inactive. Unless noted, the call rests on the fitted dose curve; in most records, active means well fitted curve in the direction sought with a large enough effect; inconclusive means small, poorly fitted or top-dose-only effect, or another doubt; inactive means no such curve, though single readings can be large; an effect the other way counts as inactive or inconclusive.

CCn1nnnc1SCC(=O)Nc1nc2ccccc2s1	CHX counter 21
Cn1c(CN2CCCCC2)nc2cc(NC(=O)c3ccc(F)cc3)ccc21	CHX counter 33.5
O=c1c(C=NCc2cccnc2)c(C(F)(F)F)[nH]n1-c1nc2ccccc2s1	RE007 growth inh inconclusive
CNC(=O)c1cc2cc(OC)ccc2oc1=O	none
CC1(C)C(=O)N(CC(=O)Nc2cccc(F)c2)c2ccc(S(=O)(=O)N3CCCCC3)cc21	none (no result: CHX counter, Shiga toxin inh, RE007 growth inh, FBPA Giardia inh, LmPK inh)
COc1ccccc1CCCNC(=O)C1CCC(=O)N(Cc2ccccc2F)C1 (centres undefined)	CHX counter 40.7, Shiga toxin inh 99.6
O=C(NCC(=O)N(c1cnc2ccccc2c1)C(C(=O)NC1CCCC1)c1ccncc1)c1ccco1 (centres undefined)	CHX counter 15
CCCCCCCCCCCCCCCCCCOC[C@H](COP(=O)([O-])OCC[N+](C)(C)C)OC(C)=O	none (no result: CHX counter, Shiga toxin inh, RE007 growth inh, TbPYK inhibitor, LmPK inh)
COc1cc(Br)cc2cc(C(=O)NCC3CCCO3)c(=O)oc12 (centres undefined)	none
CC(=O)NNC(=S)NC(=O)c1ccccc1	FBPA Giardia inh inconclusive
COc1cccc(C(=O)CN2C(=O)C(C)(C)Oc3ccc(C(=O)N4CCOCC4)cc32)c1	none
Cc1ccc(CCCNC(=O)C2CCC(=O)N(Cc3cccc(F)c3)C2)cc1 (centres undefined)	CHX counter 13.8
COC(=O)c1ccc(N2C(=O)CC(N(C)Cc3ccccc3)C2=O)cc1 (centres undefined)	RE007 growth inh 6.3µM
O=C(COC(=O)c1ccccc1Br)NCc1ccccc1	CHX counter 24.3
CN1CCN(C(=O)c2ccc3nc(-c4ccccc4)c(-c4ccccc4)nc3c2)CC1	none
COc1ccc(-n2c(SCC(=O)Nc3nnc(C)s3)nc3c([nH]c4ccccc43)c2=O)cc1	none (no result: CHX counter, Shiga toxin inh, RE007 growth inh, FBPA Giardia inh, LmPK inh)
COc1ccc2c(c1)C(=O)[C@@H](OC(=O)NCCOc1ccccc1)[C@H](c1ccc(OC)c(Br)c1)O2	none (no result: CHX counter, Shiga toxin inh, RE007 growth inh, TbPYK inhibitor, LmPK inh)
O=C(O)c1ccc(N2C(=O)CC(N3CCN(c4cccc(Cl)c4)CC3)C2=O)cc1 (centres undefined)	CHX counter 9.7 (no result: Shiga toxin inh)
O=C(NCCN1CCCCC1)Nc1ccc(Br)cc1	none
Oc1ccc(/C=N/Nc2nccnc2Cl)c(O)c1	CHX counter 49, Shiga toxin inh 124, TbPYK inhibitor inconclusive, LmPK inh 13µM
O=C(NC(=S)NC1CCCC1)c1ccccc1	CHX counter 42.6, Shiga toxin inh 67.0 (no result: FBPA Giardia inh)
CN1CCN(C(=O)C2=C[C@H](c3ccccc3)C[C@H](OCc3ccc(CO)cc3)O2)CC1	CHX counter 7.5
O=C(c1cc2ccccc2oc1=O)N(Cc1cccs1)Cc1cccs1	none
COc1ccc(NC(=S)Nc2ccc(OC)cc2OC)c(OC)c1	none
O=C(OCc1cn(-c2ccc(Cl)cc2)nn1)c1ccccc1	none
Cc1ccc(-c2nnc3ccccc3c2C(=O)Nc2cccc(C(F)(F)F)c2)cc1	none (no result: CHX counter, Shiga toxin inh, RE007 growth inh, FBPA Giardia inh, LmPK inh)
CC1(C)CSC(=NCc2ccccc2)N1	none
N#Cc1c(NC(=O)c2ccccc2)sc2c1CCC2	CHX counter 45.7, Shiga toxin inh 196.3
O=C(CCCCC(=O)NN=Cc1ccccc1O)NN=Cc1ccccc1O	none (no result: CHX counter, Shiga toxin inh, FBPA Giardia inh, LmPK inh)
O=C(CCc1nnc(CCCc2ccccc2)o1)NCCCC1CCCC1	CHX counter 41, Shiga toxin inh 120
COc1ccc(C2CC(=O)c3cc(-c4nc(-c5cccc(Cl)c5)cs4)c(=O)[nH]c3C2)cc1OC (centres undefined)	none (no result: CHX counter, Shiga toxin inh, RE007 growth inh, FBPA Giardia inh, LmPK inh)
CN(c1ccccc1)c1ccc(/C=N/NC(=O)CC#N)cc1	CHX counter 28.5, Shiga toxin inh 58.1
O=C(Nc1cccnc1)c1cc(-c2ccccc2O)on1	CHX counter 48, Shiga toxin inh 77
CC(=O)Nc1ccc(N(C(=O)c2ccco2)C(C(=O)NC2CCCC2)c2cccs2)cc1 (centres undefined)	none
c1ccc(-c2cccc(-c3ccccc3)n2)cc1	CHX counter 48, Shiga toxin inh 54
O=C(Nc1nc2cc3c(cc2s1)OCCO3)c1ccc(N2C(=O)CCC2=O)cc1	CHX counter 31, Shiga toxin inh 50
COc1ccc(/C=N/Nc2nccnc2Cl)c(OC)c1	CHX counter 29, Shiga toxin inh 78, LmPK inh 10µM
COc1ccc(-n2c(=O)c3c4c(sc3n(Cc3ccc(F)cc3)c2=O)CCCC4)c(OC)c1	none (no result: CHX counter, Shiga toxin inh, RE007 growth inh, FBPA Giardia inh, LmPK inh)
Cc1cc2c(Nc3cccc(O)c3)ncnc2s1	CHX counter 19
CCOC(=O)c1cnc(SCCN2CCOCC2)nc1N	CHX counter 18
CC1(C)Cc2c(sc(NC(=O)c3ccco3)c2C(=O)O)CO1	CHX counter 30
CC(C)(C)C1CCc2c(sc(NC(=O)c3ccncc3)c2C(N)=O)C1 (centres undefined)	CHX counter 15.5
COc1cc(SC)ccc1C(=O)NCCOc1ccc(Cl)cc1	none
C/C(=N\OC(=O)c1ccc(Br)cc1)c1ccccn1	LmPK inh inconclusive
CC(OC(=O)c1ccc2c(=O)n3c(nc2c1)CCC3)C(=O)NC1CCCCC1C (centres undefined)	none
CCC(C)NC(=O)c1cn(-c2cccc(C)n2)cn1 (centres undefined)	CHX counter 20, Shiga toxin inh 53
Cc1cc(NC(=O)CCC2CCCCC2)no1	CHX counter 25.3, Shiga toxin inh 61.1
COC(=O)[C@H](Cc1ccccc1)NC(=O)c1cc(COc2c(F)cccc2F)on1	CHX counter 52, Shiga toxin inh 67
COc1ccccc1CNC(=O)c1ccc(-c2nc(CS(=O)c3ccc(C)cc3)c(C)o2)cc1 (centres undefined)	none (no result: CHX counter, Shiga toxin inh, RE007 growth inh, FBPA Giardia inh, LmPK inh)
Cn1nccc1C(=O)N/N=C/c1ccccc1[N+](=O)[O-]	CHX counter 32, Shiga toxin inh 80, LmPK inh inconclusive
CN(CC(=O)Nc1ccccc1Cl)C(=O)COC(=O)C1CCN(c2ccc(C(F)(F)F)cn2)CC1	none (no result: CHX counter, Shiga toxin inh, FBPA Giardia inh, LmPK inh)
CCc1c(-c2ccccc2)nc2sc3c(c2c1N)CCCC3	CHX counter 19
N#Cc1c(NC(=O)c2ccc([N+](=O)[O-])o2)sc2c1CCC2	CHX counter 27.8, Shiga toxin inh 96.9, RE007 growth inh inconclusive, FBPA Giardia inh inconclusive
CCOc1ccc(C(=O)N2CCCCCC2)cc1	none
COc1cc(OC)c(OC)cc1CN1CCN(Cc2ccc(SC)cc2)CC1	FBPA Giardia inh inconclusive
CN1CCN(C2=C(Cl)C(=O)N(CCc3ccccc3)C2=O)CC1	CHX counter 48.3, Shiga toxin inh 39.8
O=C(CCS(=O)(=O)c1ccccc1)Nc1ccc(Cl)cn1	CHX counter 24.1, Shiga toxin inh 61.0
